Among the test systems are NCI-H23 lung; NCI-H226 lung; NCI-H322M lung; HOP-62 NSCLC; NCI-H460 lung; 786-0 renal; DU-145 prostate; MDA-MB-231 breast; SF-268 CNS; SF-539 CNS; M14 melanoma; SNB-19 CNS; U251 CNS; SN12C renal; UO-31 renal; SK-OV-3 ovarian; MDA-MB-435 melanoma; SW-620 colon; HCT-116 colon; KM12 colon.
Assay in all cases: NCI-60 one-dose screen, 48 h (100 = growth as untreated, 0 = no growth, -100 = all killed)
Common to all, as to settings: 10 µM unless noted

This is part of a sample that, as a whole, favours compounds with a hit. Of some 83,000 tested, about 20% had one in any assay.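 Cells were grown in 96-well plates and exposed to the test compound at a single concentration for 48 hours; results are reported as percent growth, with values below 10 considered active.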 Unmarked numbers belong to inactive results. Activity calls are given as the source filed them.

For the compound `CCC1([N+](=O)[O-])COP(=O)(NCc2cccnc2)OC1` (stereo not given), the growth was 115% in the assay on NCI-H23 lung; 99.9% in the assay on NCI-H226 lung; 111% with NCI-H322M lung; 103% in the assay with HOP-62 NSCLC; 104% in the assay on NCI-H460 lung; 96.4% in the assay on 786-0 renal. For the same compound, the growth in the assay on DU-145 prostate was 103%; in the assay on MDA-MB-231 breast, 111%; with SF-268 CNS, 106%; in the assay with SF-539 CNS, 106%; in the assay on M14 melanoma, 109%; in the assay on SNB-19 CNS, 108%. Moreover, the growth is 107% with U251 CNS; 114% with SN12C renal; 91.1% in the assay on UO-31 renal; 94.4% in the assay with SK-OV-3 ovarian; 117% with MDA-MB-435 melanoma; 105% in the assay on SW-620 colon. For the same compound, the growth with HCT-116 colon and in the assay on KM12 colon was 103% each time.
Take `CC[C@H](C)[C@H](NC(=O)Nc1ccccc1)C(=O)N(C)[C@H](C[C@@H](OC(C)=O)c1nc(C(=O)N[C@@H](Cc2ccccc2)C[C@H](C)C(=O)OC)cs1)C(C)C`: the growth was 23.6% with NCI-H23 lung; 24.5% with NCI-H226 lung; 48.4% in the assay with NCI-H322M lung; 20.3% in the assay with HOP-62 NSCLC; 1.7% (active) in the assay on NCI-H460 lung; 18.1% in the assay with 786-0 renal. Besides, the growth was -3.41% (active) in the assay with DU-145 prostate; -4.27% (active) in the assay with MDA-MB-231 breast; 18.8% in the assay with SF-268 CNS; -26.3% (active) with SF-539 CNS; -7.55% (active) in the assay on M14 melanoma; 45% in the assay on SNB-19 CNS. In addition, the growth was 7.23% (active) in the assay on U251 CNS; 46.6% with SN12C renal; 26.7% with UO-31 renal; 25.4% in the assay on SK-OV-3 ovarian; -36.7% (active) in the assay on MDA-MB-435 melanoma; 17% with SW-620 colon. The growth in the assay on HCT-116 colon was 6.85% (active); in the assay with KM12 colon, 4.31% (active).
Take `CC1(C)N=C(N)N=C(N)N1c1ccc(CCCCc2ccc(Cl)cc2S(=O)(=O)F)c(Cl)c1`: the growth in the assay with NCI-H23 lung was 25.6%; with NCI-H226 lung, 30.6%; with NCI-H322M lung, 34.2%; with HOP-62 NSCLC, 33.4%; in the assay with NCI-H460 lung, 8.45% (active); in the assay on 786-0 renal, 20.4%. Moreover, the growth was 22.5% in the assay on DU-145 prostate; 27.4% in the assay with MDA-MB-231 breast; 25.2% with SF-268 CNS; 19.6% with SF-539 CNS; 18% in the assay with M14 melanoma; 36.6% with SNB-19 CNS. In addition, the growth in the assay with U251 CNS was 15.3%; in the assay on SN12C renal it was 23.4%; in the assay on UO-31 renal it was 60.7%; with SK-OV-3 ovarian, 44.2%; in the assay with MDA-MB-435 melanoma, 19.6%; with SW-620 colon it was 11.9%. Further, the values for the growth in the assay on HCT-116 colon and in the assay on KM12 colon were 14.9% and 15.7%, respectively.
Consider `Cc1ccc(N)cc1[As]=[As]c1cc(N)ccc1C` (stereo not given), for which the growth is -56.4% (active) with NCI-H23 lung; -93.2% (active) in the assay on NCI-H226 lung; 50.3% in the assay on NCI-H322M lung; 14.9% with HOP-62 NSCLC; 60.4% with NCI-H460 lung; -89.3% (active) in the assay with 786-0 renal. In addition, the growth was -40.6% (active) in the assay with DU-145 prostate; -92.6% (active) in the assay with MDA-MB-231 breast; -83.6% (active) in the assay on SF-268 CNS; -94.5% (active) with SF-539 CNS; -72.2% (active) in the assay on M14 melanoma; -47.5% (active) in the assay with SNB-19 CNS. For the same compound, the growth with U251 CNS is -98.7% (active); in the assay on SN12C renal, -86.5% (active); in the assay with UO-31 renal, -99.7% (active); in the assay with SK-OV-3 ovarian, 75.3%; with MDA-MB-435 melanoma, -89% (active); in the assay on SW-620 colon, -57% (active). Moreover, the growth is -79.4% (active) in the assay on HCT-116 colon and 65.7% in the assay on KM12 colon.
As to `CCC(C)/C=C(C)/C=C/C(=O)c1c(O)c(-c2ccc(O)cc2)c[nH]c1=O` (stereo not given), the growth in the assay with NCI-H23 lung was 64.6%; in the assay on NCI-H226 lung, 91.5%; in the assay with NCI-H322M lung, 59.3%; in the assay on HOP-62 NSCLC, 60.8%; with NCI-H460 lung it was 31.6%; with 786-0 renal it was 49.7%. Also, the growth in the assay with DU-145 prostate was 24.8%; with MDA-MB-231 breast, 70%; with SF-268 CNS it was 33.3%; in the assay with SF-539 CNS it was 61.7%; in the assay with M14 melanoma it was 79.1%; in the assay with SNB-19 CNS it was 59%. In addition, the growth was 40.9% in the assay on U251 CNS; 60.5% in the assay on SN12C renal; 35% in the assay on UO-31 renal; 74.3% in the assay on SK-OV-3 ovarian; 24.2% with MDA-MB-435 melanoma; 39.6% in the assay on SW-620 colon. The growth in the assay on HCT-116 colon is 39%; with KM12 colon, 40.6%.
For `CC1(C)N=C(N)N=C(N)N1c1ccc(OCCCCOc2ccc(S(=O)(=O)F)cc2)c(Cl)c1`, the growth in the assay on NCI-H23 lung is 20%; in the assay with NCI-H226 lung it was 29.6%; in the assay with NCI-H322M lung, 23.2%; in the assay with HOP-62 NSCLC, 28.3%; in the assay with NCI-H460 lung, 4.24% (active); in the assay with 786-0 renal, 20.6%. Besides, the growth in the assay with DU-145 prostate is 24.6%; in the assay with MDA-MB-231 breast, 38.3%; in the assay with SF-268 CNS it was 17.9%; with SF-539 CNS, 12.2%; with M14 melanoma, 19%; in the assay with SNB-19 CNS, 24.4%. The growth with U251 CNS was 12%; with SN12C renal, 17.4%; in the assay on UO-31 renal it was 67.7%; with SK-OV-3 ovarian, 43.3%; with MDA-MB-435 melanoma, 16.8%; in the assay with SW-620 colon, 13%. Moreover, the growth with HCT-116 colon was 11.2%; in the assay on KM12 colon, 9.69% (active).
Regarding `O=CN1N=C(c2ccccc2)CC1c1sc(N(CCCl)CCCl)nc1Cl` (stereo not given), the growth with NCI-H23 lung was 87.5%; in the assay on NCI-H226 lung, 85.1%; in the assay with NCI-H322M lung it was 82.4%; in the assay on HOP-62 NSCLC, 86.9%; with NCI-H460 lung, 106%; with 786-0 renal it was 104%. Moreover, the growth was 111% in the assay with DU-145 prostate; 77.8% with MDA-MB-231 breast; 101% in the assay on SF-268 CNS; 109% with SF-539 CNS; 103% in the assay with M14 melanoma; 90.9% in the assay with SNB-19 CNS. Further, the growth was 96.5% in the assay with U251 CNS; 96.1% with SN12C renal; 71.7% in the assay on UO-31 renal; 79.2% in the assay with SK-OV-3 ovarian; 99.2% in the assay on MDA-MB-435 melanoma; 105% in the assay on SW-620 colon. For the same compound, the growth in the assay with HCT-116 colon is 89.4%; in the assay with KM12 colon it was 98.9%.
As to `COC1=CC(=O)OC(CCc2ccc3c(c2)OCO3)C1` (stereo not given), the growth in the assay on NCI-H23 lung is 121%; with NCI-H226 lung, 105%; in the assay with NCI-H322M lung, 132%; in the assay with HOP-62 NSCLC, 106%; with NCI-H460 lung, 103%; in the assay with 786-0 renal it was 112%. Also, the growth in the assay on DU-145 prostate was 122%; in the assay on MDA-MB-231 breast it was 114%; in the assay on SF-268 CNS, 101%; in the assay on SF-539 CNS, 103%; with M14 melanoma, 104%; with SNB-19 CNS, 103%. Besides, the growth was 89% in the assay with U251 CNS; 107% in the assay with SN12C renal; 101% with UO-31 renal; 112% in the assay with SK-OV-3 ovarian; 112% with MDA-MB-435 melanoma; 102% with SW-620 colon. Besides, the growth is 106% in the assay with HCT-116 colon and 109% in the assay on KM12 colon.
